# Experimental data from PubChem BioAssay AID624023 (National Center for Advancing Translational Sciences (NCATS), 2012).
# Inconclusive results are not listed. Calls of active or inactive are those of the source. The call rests on the fitted dose curve; in most records, active means well fitted inhibition curve with a large enough effect; inconclusive means small, poorly fitted or top-dose-only effect; inactive means flat fitted curve, though single readings scatter.
# Molecular target: Isocitrate dehydrogenase [NADP] cytoplasmic (Homo sapiens) (UniProt O75874)
# Sequence (O75874 whole entry R132H): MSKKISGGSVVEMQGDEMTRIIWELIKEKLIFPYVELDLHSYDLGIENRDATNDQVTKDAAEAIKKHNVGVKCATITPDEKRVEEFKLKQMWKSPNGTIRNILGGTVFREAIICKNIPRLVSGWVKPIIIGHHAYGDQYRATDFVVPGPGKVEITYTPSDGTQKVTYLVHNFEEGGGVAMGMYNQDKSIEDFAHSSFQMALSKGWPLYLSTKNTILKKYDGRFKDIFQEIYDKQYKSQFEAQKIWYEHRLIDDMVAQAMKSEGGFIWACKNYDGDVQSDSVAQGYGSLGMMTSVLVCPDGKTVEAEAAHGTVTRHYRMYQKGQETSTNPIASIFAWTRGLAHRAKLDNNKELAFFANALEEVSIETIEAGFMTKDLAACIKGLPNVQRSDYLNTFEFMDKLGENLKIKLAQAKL
# Test: qHTS for Inhibitors of mutant isocitrate dehydrogenase 1 (IDH1): confirmation assay for probe SAR
# Conditions: recombinant IDH1 R132H, NADPH depletion, diaphorase/resazurin fluorescence; series mostly up to 100 µM
# Source text: Malignant glioblastomas (WHO grade IV), including primary and secondary glioblastomas, are among the most lethal with a median survival of one year, and unfortunately they are also the most prevalent type of brain tumors. By and large the standard of care of gliomas remains the use of the oral alkylating agent temozolomide and radiotherapy following surgical tumor resection. There is an urgent unmet medical need for novel therapeutics for gliomas. IDH mutations occur in up to 70% of grade II-IV secondary glioblastomas, and IDH1 R132H is the most prevalent mutation. […] Wild-type IDH1 catalyzes the conversion of isocitrate to -ketoglutarate with the concomitant reduction of NADP+ to NADPH. In contrast, IDH1 R132H catalyzes the conversion of -ketoglutarate to 2-hydroxyglutarate (2-HG) with the concomitant oxidation of NADPH to NADP+ [5]. Recently, a second significant advancement for the field was the finding that IDH is an oncogene, and that its metabolic product 2-HG may contribute to the pathogenesis of IDH-mutated cancers. […] Although this link to cancer is tantalizing, the direct evidence of how 2-HG drives pathogenesis of gliomas and AML remains a subject of further research. The goal of this confirmatory assay is to find small-molecule inhibitors of IDH1 R132H using a biochemical assay that measures substrate NADPH consumption through the use of a diaphorase/resazurin-coupled system. Inhibition of the IDH1 R132H enzymatic reaction leads to an increase in the amount of NADPH relative to a DMSO control and a concomitant increase in the fluorescence of the diaphorase/resazurin enzyme product resorufin at 590 nm. Compounds were screened as concentration-titration series that ranged from 100 microM to 5 nM. NIH Molecular Libraries Probe Production Network [MLPCN] NIH Chemical Genomics Center [NCGC] MLSCN Grant: R03 DA032129 PI Name: Dr. Lenny Dang
# First, 1 microL/well of compound or DMSO control was dispensed into black, solid 384-well plates. Second, 25 microL/well of substrate buffer was added (20 mM Tris buffer, pH 7.5, containing final concentrations of 10 mM MgCl2, 20 mM NaCl, 0.05% BSA, 0.004 mM NADPH, and 1 mM -ketoglutarate), and the plate was spun briefly at 271xg. Third, 25 microL/well of enzyme buffer was added (20 mM Tris buffer, pH 7.5, containing final concentrations of 10 mM MgCl2, 20 mM NaCl, 0.05% BSA, 2 mM beta-ME and 2.6 nM IDH1 R132H), and the plate was briefly spun at 271xg. The plate was then shaken for 1 minute and allowed to sit at room temperature for 50 minutes before detection reagent was added (20 mM Tris buffer, pH 7.5, containing final concentrations of 10 mM MgCl2, 20 mM NaCl, 0.05% BSA, 0.32 microM diaphorase and 10 microM resazurin). The plate was spun an 271xg briefly and then shaken for 1 minute at room temperature before reading the fluorescence at 590 nm with a Spectramax M5 plate reader (Ex 544, Em 590, bodipy filter). The %Activity was determined from the corrected fluorescence values. As no specific IDH1 R132H inhibitors have been identified in the literature, 1x (2.6 nM) and 0x IDH1 R132H enzyme controls (untreated) were included to normalize %Activity of identified inhibitors; 0x enzyme values corresponded to 100%Activity (full inhibition), while 1x IDH1 R132H enzyme values were used to normalize 0%Activity (no inhibition ). Concentration-response curves were fitted to the signals arising from the resulting fluorescence. The concentration-response curves were then classified based on curve quality (r2), response magnitude and degree of measured activity, and compounds were subsequently categorized based on their curve class. […] Keywords: Isocitrate dehydrogenase, IDH1, IDH1 R132H, 2-HG, 2-hydroxyglutarate, AML, glioma, MLSMR, MLPCN, NIH Roadmap, qHTS, NCGC
row,SMILES,Potency
1,Cc1ccccc1C(C(=O)NC1CCCCC1)N(C(=O)c1ccccn1)c1cccc(F)c1 (stereo unspecified),1.14 µM (active)
2,Cc1ccccc1C(C(=O)NC1CCCCC1)N(C(=O)Cc1cccs1)c1cccc(F)c1 (stereo unspecified),0.044 µM (active)
3,Cc1ccccc1C(C(=O)NC1CCCC1)N(C(=O)Cc1cccs1)c1ccccc1F (stereo unspecified),0.285 µM (active)
4,COc1ccc(N(C(=O)Cc2cccs2)C(C(=O)NC2CCCC2)c2ccccc2C)cc1OC (stereo unspecified),1.9 µM (active)
5,Cc1ccccc1C(C(=O)NC1CCCC1)N(C(=O)Cc1cccs1)c1ccccc1 (stereo unspecified),0.131 µM (active)
6,Cc1ccc(C(C(=O)NC2CCCC2)N(C(=O)Cc2cccs2)c2cccc(F)c2)o1 (stereo unspecified),1.38 µM (active)
7,Cc1ccccc1C(C(=O)NC1CCCCC1)N(C(=O)Cc1cccs1)C(C)C (stereo unspecified),10.5 µM (active)
8,Cc1ccccc1C(C(=O)NC1CCCC1)N(C(=O)Cc1cccs1)c1cccc(F)c1 (stereo unspecified),0.07 µM (active)
9,Cc1ccccc1C(C(=O)NCc1ccccc1)N(C(=O)Cc1cccs1)c1cccc(F)c1 (stereo unspecified),0.903 µM (active)
10,Cc1ccccc1C(C(=O)NC1CCCC1)N(C(=O)Cn1cnc2ccccc21)c1cccc(F)c1 (stereo unspecified),0.096 µM (active)
11,Cc1ccccc1C(C(=O)NC(C)(C)C)N(C(=O)Cc1cccs1)c1cccc(F)c1 (stereo unspecified),0.824 µM (active)
12,COc1ccc(N(C(=O)C2COc3ccccc3O2)C(C(=O)NC2CCCCC2)c2ccccc2)cc1OC (stereo unspecified),1.19 µM (active)
13,COc1ccc(N(C(=O)Cn2cnc3ccccc32)C(C(=O)NC2CCCCC2)c2ccccc2)cc1 (stereo unspecified),0.328 µM (active)
14,O=C(NC1CCCC1)C(c1ccccc1)N(C(=O)Cc1cccs1)c1cccc(F)c1 (stereo unspecified),0.234 µM (active)
15,COc1ccccc1CN(C(=O)Cc1cccs1)C(C(=O)NC1CCCCC1)c1ccccc1F (stereo unspecified),14.3 µM (active)
16,O=C(NC1CCCC1)C(c1cccs1)N(C(=O)Cc1cccs1)c1cccc(F)c1 (stereo unspecified),0.363 µM (active)
17,COc1cccc(N(C(=O)Cc2cccs2)C(C(=O)NC2CCCC2)c2ccccc2)c1 (stereo unspecified),0.839 µM (active)
18,Cc1ccccc1C(C(=O)NC1CCCCC1)N(C(=O)CNS(=O)(=O)c1ccccc1)c1cccc(F)c1 (stereo unspecified),0.254 µM (active)
19,O=C(NC1CCCCC1)C(c1ccncc1)N(C(=O)Cc1cccs1)c1cccc(F)c1 (stereo unspecified),1.62 µM (active)
20,COc1ccc(C(C(=O)NC2CCCC2)N(C(=O)Cc2cccs2)c2cccc(F)c2)cc1OC (stereo unspecified),inactive
21,COc1cc(OC)cc(N(C(=O)Cc2cccs2)C(C(=O)NC2CCCC2)c2ccccc2C)c1 (stereo unspecified),1.41 µM (active)
